{
  "source": "ChEMBL document CHEMBL4513216",
  "about": "“Probing the Open Global Health Chemical Diversity Library for Multistage-Active Starting Points for Next-Generation Antimalarials” (ACS Infect Dis, 2020)",
  "note": "The campaign covered roughly 69,000 compounds. About 8,600 (12%) showed an effect of 50% or more. This is one part of a sample in which strong results are shown more often than they occur.",
  "data": [
    {"system": "Plasmodium berghei", "test": "Screen against P. berghei liver stage (PbLuc), transformed with Luciferase, at 10uM", "assay_type": "functional, HepG2", "details": "tested at 10 uM", "units": {"INHIBITION": "%"}, "values": [
      {"smiles": "CN1CC(C)(C)CN(C(=O)CCc2ccccc2)CC1=O", "INHIBITION": 24.5},
      {"smiles": "C[C@H]1CN(C(=O)c2cccc(F)c2Cl)CCN1S(C)(=O)=O", "INHIBITION": 61.1},
      {"smiles": "Cc1cc(CNCC2CNc3ccnn3C2)no1", "note": "(centres undefined)", "INHIBITION": 31},
      {"smiles": "CC(NC(=O)N(C)CCOc1ccccc1F)c1nncn1C", "note": "(centres undefined)", "INHIBITION": 7.08},
      {"smiles": "CC(=O)N1CCN(CCNc2ncc(Br)cc2C)CC1", "INHIBITION": 54.4},
      {"smiles": "COc1ccc(-c2ccc(C(=O)N3CCOCC3CC(=O)O)o2)cc1", "note": "(centres undefined)", "INHIBITION": 1.71},
      {"smiles": "N#Cc1ccnc(N2CCC(NCCN3CCOCC3)CC2)c1", "INHIBITION": 66.5},
      {"smiles": "CN(Cc1cccnc1)C(=O)NC1CCN(Cc2ccccn2)CC1", "INHIBITION": 16.8},
      {"smiles": "O=C(CCn1cccn1)N1CCC(c2nnc(-c3ccccn3)o2)CC1", "INHIBITION": 44.9},
      {"smiles": "N#Cc1ccc(N2CCC3(CC2)CC(Oc2cccnc2)CO3)cc1", "note": "(centres undefined)", "INHIBITION": 73.3},
      {"smiles": "Clc1ccc(C2(CNC3=NCCN3)CCCCC2)cc1", "INHIBITION": 74},
      {"smiles": "Cc1cc(CNCc2c(C(C)C)nn(C)c2N2CCOCC2)no1", "INHIBITION": 28.8},
      {"smiles": "Cc1cccc(SC2CCN(C(=O)CCCS(N)(=O)=O)CC2)c1", "INHIBITION": 32.8},
      {"smiles": "O=C1CO[C@@H]2CN(C3CCOCC3)C[C@H]2N1Cc1ccncc1", "INHIBITION": 73.6},
      {"smiles": "CCc1noc(C)c1C(=O)N1CCCC(n2nc(C)nc2C)C1", "note": "(centres undefined)", "INHIBITION": -19.85},
      {"smiles": "Cc1n[nH]c(C)c1CCC(=O)NCC1CCCN(C2CCCC2)C1", "note": "(centres undefined)", "INHIBITION": 38.6},
      {"smiles": "COc1ccc2c(c1)OC1(CCN(Cc3ccc(F)cc3)CC1)CC2=O", "INHIBITION": 51.6},
      {"smiles": "COc1ccc(CNC2CCC3(CCC(=O)N3)CC2)cc1", "note": "(centres undefined)", "INHIBITION": 19.8},
      {"smiles": "CCCOC(C)C(=O)NCc1cc2n(n1)CCCN(C1CCCCC1)C2", "note": "(centres undefined)", "INHIBITION": 14.8},
      {"smiles": "CC(=O)N1CCCC(c2ccc(N3CCOCC3)cn2)C1", "note": "(centres undefined)", "INHIBITION": -4.51},
      {"smiles": "CN(C)C(=O)N1CCN(c2ccc(Cl)nn2)C(=O)C1", "INHIBITION": 16.8},
      {"smiles": "O=C(CCN1CCCN(c2nccs2)CC1)Nc1ccccc1", "INHIBITION": 15.2},
      {"smiles": "CN(C)CC1(O)CCCN(C(=O)Cn2ccc3ccccc32)CC1", "note": "(centres undefined)", "INHIBITION": 89.9},
      {"smiles": "Cc1nc(-c2cccs2)ccc1C(=O)N1CCN(CCO)CC1", "INHIBITION": 27.6},
      {"smiles": "O=C(c1nc(N2CCCC2)ncc1Cl)N1CCN(Cc2ccsc2)CC1", "INHIBITION": 72.1},
      {"smiles": "CNc1ncc(CN(C)c2nc(C3CCCC3)nc3c2cnn3C)cn1", "INHIBITION": 24.7},
      {"smiles": "CSc1ccc(C(=O)C2CCCN(C(=O)CCCn3cncn3)C2)cc1", "note": "(centres undefined)", "INHIBITION": 22.2},
      {"smiles": "Cn1nc(C2CCCN(Cc3ccc(F)c(F)c3)C2)c2nccnc21", "note": "(centres undefined)", "INHIBITION": 54.4},
      {"smiles": "CNC(=O)[C@@H]1C[C@H]2CN(C(=O)c3ccco3)C[C@H]2N1C", "INHIBITION": 7.84},
      {"smiles": "CCc1ccc(CCn2cnc(C#N)n2)cc1", "INHIBITION": 37.4},
      {"smiles": "COc1ccc2c(c1)OCC(CNC(=O)NC(C)(C)C)C2", "note": "(centres undefined)", "INHIBITION": 31},
      {"smiles": "CCCS(=O)(=O)N1CCC2(CN(c3cnn(C)c3)C(=O)CN2C)C1", "note": "(centres undefined)", "INHIBITION": 21.6},
      {"smiles": "O=C(c1ccccc1)N1CCCC2(CCN2Cc2cccc(F)c2)C1", "note": "(centres undefined)", "INHIBITION": 61.1},
      {"smiles": "Cc1cc(C)n(CC2CCCN2C(=O)c2cccnc2N(C)C)n1", "note": "(centres undefined)", "INHIBITION": 21},
      {"smiles": "Cc1ccc(Cl)cc1-n1nnnc1C1(N2CCCC2)CCCC1", "INHIBITION": 33},
      {"smiles": "COCCN1C(=O)C[C@@H]2[C@H]1CCN2C(=O)c1ccc[nH]1", "INHIBITION": -14.4},
      {"smiles": "Cc1cc(SCC(N)=O)nc(-c2cccc(F)c2)n1", "INHIBITION": 3.58},
      {"smiles": "Cc1cnc(C(=O)N2C[C@H]3CN(Cc4cccs4)C[C@H]3C2)cn1", "INHIBITION": -18.2},
      {"smiles": "CN(C)C(=O)CN1C(=O)[C@@H]2CC[C@H]1CN(Cc1ccccc1C#N)C2", "INHIBITION": 23.9},
      {"smiles": "CCN(CC)CCNCc1cc(O)c2cc(C)ccc2n1", "INHIBITION": 16.3},
      {"smiles": "CCc1nnc2n1CCN(Cc1ccc3c(c1)OCCO3)C2", "INHIBITION": 18.9},
      {"smiles": "O=C(c1ccc(=O)[nH]n1)N(CCO)Cc1cc(Br)ccc1F", "INHIBITION": 23.1},
      {"smiles": "CCO[C@H]1CN(C)C[C@@H]1NC(=O)c1cc(C)nc2ccc(C)cc12", "INHIBITION": 28.4},
      {"smiles": "CC(=O)N1CCC2(CN(CC3CCCC3)C2)C1", "INHIBITION": 39.5},
      {"smiles": "Cc1cnn(CC2CCCN2C(=O)c2ccc(OCC3CC3)nc2)c1", "note": "(centres undefined)", "INHIBITION": -15},
      {"smiles": "COc1cccc([C@@H]2N[C@H](c3nccs3)Cc3ccsc32)c1OC", "INHIBITION": 49.2},
      {"smiles": "COCCNc1nc2c(c(NCc3ccncc3)n1)CCNCC2", "INHIBITION": -3.19},
      {"smiles": "Cn1ccnc1CN1CCC2(CC(=O)N(c3cccc(F)c3)C2)C1", "note": "(centres undefined)", "INHIBITION": 25.3},
      {"smiles": "CC(C)NC(=O)N1CCc2onc(C(=O)Nc3cccnc3)c2C1", "INHIBITION": -11},
      {"smiles": "COc1ccccc1C1(O)CCCN(C(=O)c2csc(C(C)=O)c2)C1", "note": "(centres undefined)", "INHIBITION": 36},
      {"smiles": "COCc1nc(C2CC2)nn1-c1ccccc1Cl", "INHIBITION": 37.2},
      {"smiles": "Cn1ccc(C(=O)N2C[C@@H]3CCN(c4cnccn4)C[C@@H]3C2)n1", "INHIBITION": 24},
      {"smiles": "CC(C)(C)C1SCC(=O)Nc2c1c(O)nn2C1CCCC1", "note": "(centres undefined)", "INHIBITION": 48},
      {"smiles": "CC(C)CC(NC(=O)c1cccs1)c1nc2cccnc2n1C", "note": "(centres undefined)", "INHIBITION": -11.4},
      {"smiles": "O=C1CNc2ncnc(Nc3cnn(Cc4ccc(F)cc4)c3)c2N1", "INHIBITION": 65.8},
      {"smiles": "CN(C)c1ncc(CN2CCOC(C(=O)Nc3ccccc3)C2)cn1", "note": "(centres undefined)", "INHIBITION": 23.9},
      {"smiles": "CN(Cc1nnc(C2CC2)n1C)C1CCN(CCc2cccs2)C1", "note": "(centres undefined)", "INHIBITION": -39.9},
      {"smiles": "NC(=O)c1ccc(N2CCCCC2)c(NC(=O)c2cc(Br)ccc2Cl)c1", "INHIBITION": 81.2},
      {"smiles": "O=C(CSC1CCCC1)N1CCN(C(=O)C2CC2c2ccccc2)CC1", "note": "(centres undefined)", "INHIBITION": 46.4},
      {"smiles": "CN(C)c1ccc(CN2CCN(c3ccc(C#N)cc3)C(=O)C2)cn1", "INHIBITION": 18.9},
      {"smiles": "O[C@H]1Cc2ccccc2[C@H]1n1ccnc1-c1cc2n(n1)CCNC2", "INHIBITION": 67.6},
      {"smiles": "O=C(NCc1ccc(Cl)s1)NCc1nnc2n1CCCCC2", "INHIBITION": -10.6},
      {"smiles": "Cc1ncccc1NS(=O)(=O)Cc1cccc(F)c1", "INHIBITION": 3.19},
      {"smiles": "c1coc(CN2CCOC3(COCCN(Cc4ccncc4)C3)C2)c1", "note": "(centres undefined)", "INHIBITION": 31.7}
    ]}
  ]
}
